Results from PubChem BioAssay AID2803 (The Scripps Research Institute Molecular Screening Center, 2010).
Hit rate of the full screen: of about 2,000 compounds, about 1,300 (65%) were called active. So high a share suggests a set chosen from earlier hits. Only a sample is shown. A number with no mark means an inactive call. Rule as the data show it: active = inhibition above about 43%; inactive = the rest.

What follows are compounds tested against Prolyl endopeptidase-like (Homo sapiens) (UniProt Q4J6C6) (assay: human PREPL enzyme inhibitors, confirmation, biochemical, fluorescence polarization (AID 2803;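 also: 0% = protein with DMSO and 100% = wells lacking protein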)). Settings: recombinant PREPL, fluorescence polarization activity probe; at 5.96 µM; hits give high values.
Prolyl endopeptidase-like (Homo sapiens), sequence (Q4J6C6 whole entry, looked up): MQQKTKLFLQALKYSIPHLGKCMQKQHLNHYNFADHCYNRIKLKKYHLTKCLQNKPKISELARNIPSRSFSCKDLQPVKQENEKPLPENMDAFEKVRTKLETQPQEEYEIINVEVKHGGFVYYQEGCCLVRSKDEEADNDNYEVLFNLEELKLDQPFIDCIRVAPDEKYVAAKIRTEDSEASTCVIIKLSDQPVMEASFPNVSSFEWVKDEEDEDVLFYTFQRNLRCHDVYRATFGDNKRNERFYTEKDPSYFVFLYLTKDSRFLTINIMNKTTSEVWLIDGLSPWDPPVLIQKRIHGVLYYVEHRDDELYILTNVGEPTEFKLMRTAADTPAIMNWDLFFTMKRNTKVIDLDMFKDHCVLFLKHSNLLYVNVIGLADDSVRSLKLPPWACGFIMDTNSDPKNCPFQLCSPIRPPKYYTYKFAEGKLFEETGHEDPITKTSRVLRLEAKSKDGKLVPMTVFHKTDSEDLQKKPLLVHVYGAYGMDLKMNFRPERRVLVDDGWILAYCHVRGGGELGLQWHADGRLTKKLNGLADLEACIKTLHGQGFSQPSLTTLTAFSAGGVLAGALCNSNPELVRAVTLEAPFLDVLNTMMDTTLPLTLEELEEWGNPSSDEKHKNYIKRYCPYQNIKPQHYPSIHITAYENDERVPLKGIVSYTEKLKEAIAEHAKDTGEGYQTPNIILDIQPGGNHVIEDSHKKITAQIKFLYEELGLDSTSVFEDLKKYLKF

Structure (SMILES) | inhibition
CCOc1cccc(=NC2CCCCC2)c2c(C)[nH]c(C)c12 | 54.4% (active)
O=C(NCC(c1cccnc1)N1CCN(c2ccccc2)CC1)Oc1ccccc1 (stereo not drawn) | 39.3%
COc1ccc2[nH]c3c(c2c1)CCN[C@H]3C | 23.7%
